This is a sample that favours compounds with a hit; in the whole collection about 3.3% have one here.
SIRT5 block: SIRT5 desuccinylase inhibitors, primary screen, biochemical, fluorescence imaging, single point, set 5; AID 652115, 2013; Purified SirT5, succinyl-peptide AMC, trypsin-coupled fluorescence; NAD-dependent protein deacylase sirtuin-5, mitochondrial (Homo sapiens), Q9NXA8; inhibition, % at 15 µM; 330,000 tested, 1.1% active; in the data active = inhibition above about 15%
Target sequence (Q9NXA8 whole entry, looked up): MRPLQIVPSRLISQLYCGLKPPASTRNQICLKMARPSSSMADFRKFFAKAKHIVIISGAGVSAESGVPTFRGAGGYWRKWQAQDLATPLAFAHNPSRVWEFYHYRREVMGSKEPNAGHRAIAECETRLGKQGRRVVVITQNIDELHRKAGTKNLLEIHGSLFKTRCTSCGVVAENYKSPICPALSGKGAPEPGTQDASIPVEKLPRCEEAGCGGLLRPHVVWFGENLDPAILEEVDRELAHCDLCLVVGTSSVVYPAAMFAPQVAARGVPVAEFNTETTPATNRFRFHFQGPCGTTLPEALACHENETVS
GSIS activator: GLuc luminescence reporter in INS-1E cells, primary screen for activators of glucose-dependent secretion of insulin; 370,000 tested, 0.61% active; INS-1E GLuc reporter insulin secretion, 2-3 h; AID 743287, 2014; activation, % at 16.6 µM;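 active = lowest replicate activation of at least 40%, so every replicate reaches that level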;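 also: 0% = median of neutral control wells and 100% = median of IBMX positive control wells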
FGF22 binding: binders of human FGF22 protein, primary screen, FGF22 synaptogenesis inhibitor project, biophysical, thermal shift, single point. Fibroblast growth factor 22 (Homo sapiens), Q9HCT0. recombinant FGF22 thermal shift, SYPRO orange fluorescence; percent of sucrose octasulfate shift, DMSO zero. activity (Tm shift, normalised), % at 9.99 µM. 340,000 tested, 1.5% active. AID 651658, 2012;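 active = mean Tm shift, scaled 0 neutral to 100 positive control, at about 1.3% or above, every replicate too, limit read from the data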
Target sequence (Q9HCT0 whole entry, looked up): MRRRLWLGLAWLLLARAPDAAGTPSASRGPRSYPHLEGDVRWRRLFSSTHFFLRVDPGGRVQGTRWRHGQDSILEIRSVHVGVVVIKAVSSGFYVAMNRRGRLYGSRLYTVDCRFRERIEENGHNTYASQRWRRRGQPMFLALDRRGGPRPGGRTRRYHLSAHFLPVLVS
ERAP1 inh: human ERAP1 aminopeptidase inhibitors, primary screen, biochemical, single point, plate reader; Endoplasmic reticulum aminopeptidase 1 (Homo sapiens), Q9NZ08; recombinant ERAP1, Leu-AMC fluorescence, 60 min; inhibition, % at 10.7 µM; 340,000 tested, 0.15% active; AID 652197, 2013;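 active = mean replicate inhibition of at least 30%, or all replicates individually reaching that 30% level; inactive = mean below 30% and not every replicate reaching it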;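 also: 0% = neutral control wells and 100% = L-leucinethiol positive control wells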
CASP6 VEID inh: human caspase-6 inhibitors, primary screen, biochemical, VEID-R110 fluorescence, single point, set 2; purified caspase-6, Z-VEID-R110 cleavage fluorescence; inhibition, % at 12.5 µM; 350,000 tested, 0.53% active;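 active = mean inhibition across replicates at least about 35%, with every replicate also reaching that limit, limit read from the data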;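 also: 0% = median of neutral control wells and 100% = no fluorescence left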
* hit, by the source's call; x = no result shown.

SMILES	SIRT5 block	GSIS activator	FGF22 binding	ERAP1 inh	CASP6 VEID inh
CO[C@@H]1CC[C@@H]2CCN(C)C(=O)C[C@@H](c3ccccc3)CN(C)C(=O)c3cccc(C#N)c3OC[C@H]1O2	-1	2	0	-2	-5
Cc1cc(C)cc(-n2c(=O)c3ccccc3n(CC(=O)NCC3CCCO3)c2=O)c1 (stereo unspecified)	4	4	0	-1	-8
Cc1noc(C)c1S(=O)(=O)N(C)C[C@H]1OCCCC[C@@H](C)Oc2ccc(NC(=O)Nc3cccc4ccccc34)cc2C(=O)N([C@@H](C)CO)C[C@H]1C	7	1	0	2	1
Cc1cccc(C)c1NC(=O)CN(C)C(=O)c1cccc(-n2cccc2)c1	-2	10	0	3	15
COc1cc(CNC(C)c2ccccc2)c(Br)cc1OCC(N)=O (stereo unspecified)	-1	8	0	0	80*
Cc1nn(CCc2nc(-c3ccco3)cs2)c2[nH]c(=O)cc(C(F)(F)F)c12	16*	-2	1	4	49*
N#CC(C#N)=C(N)/C(C#N)=C/c1cc(O)c(O)c(O)c1	13	x	0	8	41*
O=C(C[C@H]1CC[C@@H]2[C@H](COC[C@H](O)CN2Cc2cc(F)cc(F)c2)O1)NC1CCCC1	5	-9	0	-2	0
Cc1nn(C)c(C(=O)NNC(=S)NC2CCCCC2)c1Br	-4	11	43*	1	6
C/C=C(\C)C(=O)Nc1cccc(C2=NOC3(C2)C[C@@H](C(N)=O)N(C(=O)c2ccccc2C(=O)c2ccccc2)C3)c1 (stereo partly specified)	9	x	0	1	6
C[C@@H]1CN([C@H](C)CO)S(=O)(=O)c2ccc(C#CC3CCCCC3)cc2O[C@@H]1CN(C)Cc1cccnc1	99*	-9	0	2	0
CO[C@@H]1CN(C)C(=O)c2ccc(NS(=O)(=O)c3ccccc3)cc2OC[C@H](C)N(Cc2nccs2)C[C@H]1C	0	-8	0	0	0
CC(NC1=CC(=O)c2cccnc2C1=O)C(O)c1ccccc1 (stereo unspecified)	-1	-41	-1	0	100*
Cc1oc(-c2ccccc2Cl)nc1CN1CCCCC1c1cccnc1 (stereo unspecified)	-23	-12	43*	4	-3
COc1ccc2c3c(n(C)c2c1)[C@@H](CO)N(C(=O)Nc1ccc(F)cc1)CC31CN(C(=O)NC2CCCC2)C1	3	-25	0	1	3
O=C(c1cc([N+](=O)[O-])ccc1N1CCCC1)N1CCCC1	16*	3	0	0	5
CS(=O)(=O)N1Cc2cc(C(=O)NCC3CC3)nc(-c3cccc(-c4cncnc4)c3)c2[C@@H]1CCO	-2	12	0	-1	3
C[C@@H]1CN([C@H](C)CO)C(=O)c2cc(NC(=O)CCCN(C)C)ccc2O[C@@H](C)CCCCO[C@H]1CN(C)C(=O)Nc1ccccc1	-5	25	x	-1	-1
Clc1nccc(N2CCN(c3ccccc3Cl)CC2)n1	18*	-10	0	x	-1
CC[C@@H]1CC=CC[C@@H](C)Oc2ccccc2C(=O)N(C)[C@H](Cc2ccccc2)C(=O)N1 (mixture of isomers)	x	4	x	x	x
O=S(=O)(CCc1ccncc1)c1ccc(Cl)cc1	27*	-3	-1	-2	-4
CC(C)=NNc1cc([N+](=O)[O-])cc2c1C(=O)N(C)S2=O (stereo unspecified)	-7	-2	1	2	40*
C[C@@H]1CN([C@@H](C)CO)C(=O)c2cccc(NC(=O)Nc3ccc(C(F)(F)F)cc3)c2O[C@H]1CN(C)C(=O)Nc1ccc(F)cc1	2	-23	0	1	0
CC(C)NC(=O)N(C)C[C@@H]1Oc2ccc(NS(C)(=O)=O)cc2CC(=O)N([C@H](C)CO)C[C@@H]1C	-4	23	0	1	-3
CCCCn1c(N)c(N(CC(C)C)C(=O)CC(NC(=O)c2ccccc2Cl)c2ccccc2)c(=O)[nH]c1=O (stereo unspecified)	-1	5	0	1	-1
SMILES	SIRT5 block	GSIS activator	FGF22 binding	ERAP1 inh	CASP6 VEID inh
COc1ccc(NC(=O)Nc2ccc3c(c2)C(=O)N([C@@H](C)CO)C[C@H](C)[C@H](CN(C)Cc2ccc(-c4ccccc4)cc2)O3)cc1	20*	-4	-1	-2	-2
CN1CCCN(C(=O)/C=C/c2ccc(Cl)cc2Cl)CC1	x	-3	44*	5	-66
FC(F)Oc1ccc(/C=N/NC(=S)Nc2cc(C(F)(F)F)ccc2Cl)cc1	x	111*	x	x	x
COCCCn1c(C(=O)NCCN2CCOCC2)cc2c(=O)n3ccccc3nc21	-66	12	0	42*	-1
CCN(CC)C(=O)C1(P(=O)(c2ccccc2)c2ccccc2)CCC1	0	90*	0	-3	-1
CO[C@@H]1CN(C)C(=O)c2ccc(NC(=O)C3CCOCC3)cc2OC[C@@H](C)N(C(C)=O)C[C@@H]1C	x	9	0	-1	-2
Cc1occc1C(=O)N/N=C/c1sc(N2CCOCC2)nc1-c1ccccc1	0	22	0	0	3
O=C(O)c1[nH]c2ccccc2c1C(c1ccccc1)c1c(C(=O)O)[nH]c2ccccc12	2	14	x	24	2
O=C(Cn1cnc(S(=O)(=O)N2CCCC2)c1)Nc1cccc(Br)c1	19*	8	0	5	-3
O=C(CCC(=O)N/N=C/c1ccco1)N/N=C/c1ccco1	-2	-5	0	-1	3
CCOc1ccc(-c2nc(S(=O)(=O)c3ccccc3)c(N3CCOCC3)o2)cc1	-7	4	0	4	0
O=c1c([N+](=O)[O-])c(NCCN2CCCCCC2)c2ccccc2n1-c1ccccc1	-1	9	43*	2	-11
O=C(C1CCC1)N1CCCCN2[C@H](CO)[C@@H](c3ccc(C#CC4CCCC4)cc3)[C@H]2C1	9	x	0	-2	-1
CCOC(=O)c1nn(-c2ccccc2)cc1O	28*	0	0	-4	0
C[C@@H]1CCCCO[C@@H](CN(C)S(=O)(=O)c2ccc(Cl)cc2)[C@@H](C)CN([C@@H](C)CO)C(=O)c2cc(NC(=O)Nc3ccc(F)cc3)ccc2O1	7	-3	0	-1	-1
CN(C)CCCNC(=O)C[C@@H]1CC[C@@H]2[C@H](COc3ccc(NC(=O)c4ccc5c(c4)OCO5)cc3C(=O)N2C)O1	-7	7	0	0	-6
COc1cccc(-c2cccc(-c3nc(C(=O)NCc4ccc(Oc5ccccc5)cc4)cc4c3[C@@H](CCO)N(S(=O)C(C)(C)C)C4)c2)c1 (stereo partly specified)	2	-10	0	2	4
O=S(=O)(c1ccc(F)cc1)N1CCCCN2[C@@H](CO)[C@H](c3ccc(-c4ccccc4F)cc3)[C@@H]2C1	22*	x	0	0	0
COC(=O)c1sc2nc(C)cc(C)c2c1N	1	10	0	0	-2

Screens: PubChem, Broad Institute
